Compounds with a hit are over-represented: about 2.9% of the library has one in this group of screens.
A549 tox-1 – Nrf2 qHTS screen for inhibitors: counterscreen for cytotoxicity; actives 0.16% (n = 390,000); A549 ARE-Fluc cells, CellTiter-Fluor viability, 18-24 h; Potency, µM (doses to about 46 µM), most hits filed as inhibitors
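A549 ARE-Fluc cells in 5% FBS OPTI-MEM, 5000 cells/well, rested 2 h then exposed to compounds in concentration-response for 18-24 h at 37 °C. Viability by CellTiter-Fluor fluorescence (Ex 405/Em 525) after 30 min; luciferase luminescence (BugLite, 15 min, RT) read afterwards.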
ATXN viability – Viability Counterscreen for Primary qHTS for Inhibitors of ATXN expression | S2 cells (HEK-293 line with an ATXN2-luciferase reporter) viability, CellTiter-Fluor protease fluorescence, 24 h | Potency, µM (series often up to 56.7 µM), actives largely listed as cytotoxic | actives 0.49% (n = 400,000); further: nearly all actives have a fitted effect of over 40% in size
Nrf2 block – Nrf2 qHTS screen for inhibitors; A549 ARE-Fluc reporter, luciferase luminescence, 18-24 h; Potency, µM (highest dose often 46 µM), usual class: inhibitors; actives 2.1% (n = 360,000); AID 504444, 2011; further: nearly all actives have a fitted effect of over 60% in size
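A549 ARE_Fluc cells (5000/well, 5% FBS OPTI-MEM) pre-incubated 2 h, then treated with compounds 18-24 h at 37C/5% CO2 in concentration-response. CellTiter-Fluor viability read first; BugLite luciferase luminescence after 15 min at room temperature gives Nrf2 activity.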
ATXN2 expr inh – Primary qHTS for Inhibitors of ATXN expression | actives 0.72% (n = 360,000) | HEK-293 ATXN2-luciferase reporter, luminescence, 24 h | AID 1745845, 2022 | Potency, µM (top dose mostly 57 µM), actives largely listed as inhibitors; further: nearly all actives have a fitted effect of over 55% in size
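qHTS (up to 57 uM final) was run with 24 h compound exposure of reporter cells at 37 °C. Each well was multiplexed: SteadyGlo luminescence measured ATXN2-luciferase expression after a fluorogenic Gly-Phe-AFC viability readout (25 uM final).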
Nrf2 activator – qHTS of Nrf2 Activators; actives 0.31% (n = 410,000); AID 624171, 2012; Potency, µM (titrated, usually from 46.1 µM), actives largely listed as activators; AREc32 ARE-luciferase reporter (MCF7-derived line), luminescence, 24 h; further: nearly all actives have a fitted effect of over 65% in size
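For detection, Steady-Glo was added and plates sat 30 min at RT; before that, AREc32_Fluc cells grown overnight in OPTI-MEM/5% FBS had been treated with 23 nL compound for 24 hr at 37 deg C.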
FLuc counter 3 – Nrf2 qHTS screen for inhibitors: Purified Fluc Biochemical Counterscreen for Hit Validation; shares compounds with Nrf2 block; purified firefly luciferase, luminescence inhibition; Potency, µM (titrated, usually from 57.5 µM), most hits filed as inhibitors; actives 4% (n = 1,400); AID 720522, 2013; further: nearly all actives have a fitted effect of over 65% in size
Target sequence (P08659 whole entry, looked up): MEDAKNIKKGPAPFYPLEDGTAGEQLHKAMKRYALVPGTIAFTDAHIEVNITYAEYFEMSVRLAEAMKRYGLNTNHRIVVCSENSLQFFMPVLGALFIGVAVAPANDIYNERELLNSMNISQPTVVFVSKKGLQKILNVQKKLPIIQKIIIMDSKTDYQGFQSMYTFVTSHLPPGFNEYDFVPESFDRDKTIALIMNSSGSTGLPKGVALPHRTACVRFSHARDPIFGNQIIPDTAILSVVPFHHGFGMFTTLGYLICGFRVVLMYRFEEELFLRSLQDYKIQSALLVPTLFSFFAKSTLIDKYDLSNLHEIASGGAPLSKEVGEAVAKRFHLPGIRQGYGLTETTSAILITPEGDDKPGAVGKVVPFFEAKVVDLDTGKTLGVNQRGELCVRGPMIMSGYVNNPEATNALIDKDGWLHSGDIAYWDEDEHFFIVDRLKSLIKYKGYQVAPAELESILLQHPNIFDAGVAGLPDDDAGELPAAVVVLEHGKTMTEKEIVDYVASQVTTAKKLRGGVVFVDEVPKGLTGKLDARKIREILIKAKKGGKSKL
A549 tox-2 – Nrf2 qHTS screen for inhibitors: A549 ARE-Fluc Cytotoxicity Counterscreen for Hit Validation. shares compounds with Nrf2 block. A549 ARE-Fluc cells, cytotoxicity counterscreen. Potency, µM (highest dose often 46.1 µM), usual class: inhibitors. actives 2% (n = 1,400). AID 720523, 2013;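 further: cells exposed to compounds for 18 to 24 hours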
Nrf2 ARE inh – Nrf2 qHTS screen for inhibitors: Nrf2 A549 ARE-Fluc Confirmation Assay for Hit Validation; shares compounds with Nrf2 block; A549 ARE-firefly luciferase reporter, luminescence; Potency, µM (doses to about 46.1 µM), actives largely listed as inhibitors; actives 74% (n = 1,400); AID 720524, 2013; further: nearly all actives have a fitted effect of over 65% in size
Large screens that a line does not name were inactive (follow-up assays come after a bar, where shown). The call rests on the fitted dose curve; in most records, active means well fitted curve in the direction sought with a large enough effect; inconclusive means small, poorly fitted or top-dose-only effect, or another doubt; inactive means no such curve, though single readings can be large; an effect the other way counts as inactive or inconclusive.

CN(Cc1ccc(Cl)cc1)C(=O)c1ccc(S(=O)(=O)NCc2ccco2)cc1	Nrf2 block 9.2µM | FLuc counter 3 inactive | A549 tox-2 inactive | Nrf2 ARE inh inactive
Fc1ccccc1CNc1ncnc2sccc12	Nrf2 block 4.1µM | FLuc counter 3 inactive | A549 tox-2 inactive | Nrf2 ARE inh 5.2µM
CC(Oc1ccc(Br)cc1)C(=O)Nc1ccncc1 (stereo unspecified)	Nrf2 block 8.2µM | FLuc counter 3 inactive | A549 tox-2 inactive
COC(=O)c1ccc2nc(NC(=O)C3CCCCC3)sc2c1	Nrf2 block inconclusive
O=C(NC1CCN(Cc2ccccc2)C1)c1cnn(-c2ncc3c(n2)-c2ccccc2CC3)c1C1CC1 (stereo unspecified)	none (no result: A549 tox-1, Nrf2 block, ATXN2 expr inh, Nrf2 activator)
CC1Cc2cc(S(=O)(=O)NCc3ccccc3)ccc2N1C(=O)C1CCC1 (stereo unspecified)	Nrf2 block 1.64µM | FLuc counter 3 inactive | A549 tox-2 inactive | Nrf2 ARE inh inconclusive
COc1cc(Cl)c(NS(=O)(=O)c2ccc3c(c2)CC(C)N3C(=O)C2CCC2)c(OC)c1 (stereo unspecified)	Nrf2 block 9.2µM (no result: ATXN viability, ATXN2 expr inh) | FLuc counter 3 inactive | A549 tox-2 inactive | Nrf2 ARE inh 8.2µM
N#Cc1ccc(N2CCN(c3ccc(F)cc3)CC2)cc1	Nrf2 block inconclusive | FLuc counter 3 inactive | A549 tox-2 inactive | Nrf2 ARE inh inactive
COc1ccc2[nH]c3c(c2c1)CCN1C(=O)C(CC(=O)NCc2cccc(C(F)(F)F)c2)C[C@H](C(=O)N2CCCCC2)[C@@]31CCc1ccccc1 (stereo partly specified)	Nrf2 block 6.51µM | FLuc counter 3 inactive | A549 tox-2 inactive | Nrf2 ARE inh 20.6µM
COC(=O)c1ccc(COc2ccc(/C=C(\C#N)c3nc4ccccc4[nH]3)cc2OC)o1	none
CCOc1ccc(C(=O)Nc2ccc3nc(SCC(=O)N(C)c4ccccc4)sc3c2)cc1	Nrf2 block 5.8µM (no result: ATXN viability, ATXN2 expr inh) | FLuc counter 3 inconclusive | A549 tox-2 inactive | Nrf2 ARE inh 8.2µM
COc1ccccc1CNc1ncnc2sccc12	Nrf2 block 3.3µM | FLuc counter 3 inactive | A549 tox-2 inactive | Nrf2 ARE inh 4.1µM
O=C(C1CCCN(S(=O)(=O)c2ccc(Br)s2)C1)N1CCN(c2ccc(F)cc2)CC1 (stereo unspecified)	ATXN viability inconclusive, Nrf2 block inconclusive
Cc1ccc(-c2c[n+]3c(n2-c2ccccc2)CCC3)cc1	Nrf2 block 6.51µM | FLuc counter 3 inactive | A549 tox-2 inactive | Nrf2 ARE inh 13µM
CCC(C)n1c(=N)c(C(=O)NC2CCCCC2)cc2c(=O)n3cc(C)ccc3nc21 (stereo unspecified)	none (no result: ATXN viability)
CC(=O)C12CCCCC1CC1[C@@H]3CC(C)C4=CC(=O)CC[C@]4(C)C3CC[C@@]12C (stereo partly specified)	Nrf2 block inconclusive
CCOC(=O)CSc1nc2sc(C)c(C)c2c(=O)[nH]1	Nrf2 block inconclusive
Cc1sc2ncnc(N3CCC(C(=O)N(C)CC(=O)Nc4ccccc4Br)CC3)c2c1C	Nrf2 block inconclusive
COc1ccc(CCNc2ncnc3sccc23)cc1OC	Nrf2 block 0.58µM | FLuc counter 3 inactive | A549 tox-2 inactive | Nrf2 ARE inh 0.52µM
NC(=O)C1CCCN(Cc2ccc3c(c2)CN(Cc2cn[nH]c2-c2ccc(F)cc2)CCO3)C1 (stereo unspecified)	none (no result: A549 tox-1, Nrf2 block, ATXN2 expr inh, Nrf2 activator)
C[N+](C)(C)CCCCCC[N+](C)(C)C	none
COc1ccc(-c2csc(NC(=O)c3ccccc3NS(=O)(=O)c3ccc(F)c(F)c3)n2)cc1	A549 tox-1 inconclusive, ATXN viability inconclusive, Nrf2 block 2.91µM, ATXN2 expr inh 7.08µM | FLuc counter 3 inconclusive | A549 tox-2 inconclusive | Nrf2 ARE inh 4.11µM
Cc1ccc(F)cc1NC(=O)N1CCN(c2ccnc3cc(Cl)ccc23)CC1	Nrf2 block 9.2µM (no result: ATXN2 expr inh) | FLuc counter 3 inactive | A549 tox-2 inactive | Nrf2 ARE inh 9.2µM
COc1ccc(/C=C/C(=O)c2oc3ccc(F)cc3c2C)cc1	none
CCCCCCNC(=O)OC12CN(C(=O)OC(C)C)N(C(=O)OC(C)C)CC1(O)CN(S(=O)(=O)c1ccc(C)cc1)C2 (stereo unspecified)	ATXN2 expr inh inconclusive (no result: A549 tox-1, ATXN viability, Nrf2 block)
Cc1nc2nc(SCC(=O)Nc3cccc(Cl)c3)nn2c(C)c1Cc1ccccc1	none (no result: ATXN viability, Nrf2 block, ATXN2 expr inh)
c1ccc2c(c1)OCC(CNc1ncnc3sccc13)O2 (stereo unspecified)	Nrf2 block 1.5µM | FLuc counter 3 inactive | A549 tox-2 inactive | Nrf2 ARE inh 1.2µM
O=C(Nc1ccc2nc(SCCOc3ccccc3Cl)sc2c1)c1cccs1	Nrf2 block 9.2µM (no result: ATXN viability, ATXN2 expr inh) | FLuc counter 3 inactive | A549 tox-2 inactive | Nrf2 ARE inh 8.2µM
Cn1c(=O)n(-c2ccc(C(C)(C)C#N)cc2)c2c3cc(-c4cnc5ccccc5c4)ccc3ncc21	ATXN2 expr inh inconclusive (no result: A549 tox-1, ATXN viability, Nrf2 block, Nrf2 activator) | FLuc counter 3 inactive | A549 tox-2 inconclusive | Nrf2 ARE inh 0.92µM
Cn1c(N)c(C(=O)CSc2nn(-c3ccccc3)c(=S)s2)c(=O)n(C)c1=O	Nrf2 block 7.31µM, ATXN2 expr inh inconclusive | FLuc counter 3 inactive | A549 tox-2 inactive | Nrf2 ARE inh 9.2µM
COc1ccc(OCc2nc3ccccc3[nH]2)cc1	Nrf2 block inconclusive
CN(C)C(=O)c1cccc(-c2cc(NC=O)c3ncc(-c4ccc(F)cc4)n3c2)c1	none (no result: A549 tox-1, Nrf2 block)
CCN1CCS/C1=C\C=C\C1=[N+](CC)CCS1	A549 tox-1 inconclusive, ATXN viability 24µM, Nrf2 block 1.6µM, ATXN2 expr inh inconclusive | FLuc counter 3 inactive | A549 tox-2 inconclusive | Nrf2 ARE inh 6.5µM
Fc1cccc(Cl)c1/C=N/Nc1ccccn1	Nrf2 block inconclusive, Nrf2 activator inconclusive
